Results on 100 compounds are retold here after ChEMBL document CHEMBL1201862, “PubChem BioAssay data set” (2004).

Each structure is given as a SMILES string. The campaign covered roughly 400,000 compounds. About 2,100 (0.53%) were called active. Inconclusive results (about 14%) are left out. No rule for the calls is given here. The full list was thinned out, with actives kept by preference.

The target in this test is Ataxin-2 (Homo sapiens) (UniProt Q99700). Briefly: qHTS for Inhibitors of ATXN expression. It counts as functional.
Ataxin-2 (Homo sapiens), sequence (Q99700 whole entry): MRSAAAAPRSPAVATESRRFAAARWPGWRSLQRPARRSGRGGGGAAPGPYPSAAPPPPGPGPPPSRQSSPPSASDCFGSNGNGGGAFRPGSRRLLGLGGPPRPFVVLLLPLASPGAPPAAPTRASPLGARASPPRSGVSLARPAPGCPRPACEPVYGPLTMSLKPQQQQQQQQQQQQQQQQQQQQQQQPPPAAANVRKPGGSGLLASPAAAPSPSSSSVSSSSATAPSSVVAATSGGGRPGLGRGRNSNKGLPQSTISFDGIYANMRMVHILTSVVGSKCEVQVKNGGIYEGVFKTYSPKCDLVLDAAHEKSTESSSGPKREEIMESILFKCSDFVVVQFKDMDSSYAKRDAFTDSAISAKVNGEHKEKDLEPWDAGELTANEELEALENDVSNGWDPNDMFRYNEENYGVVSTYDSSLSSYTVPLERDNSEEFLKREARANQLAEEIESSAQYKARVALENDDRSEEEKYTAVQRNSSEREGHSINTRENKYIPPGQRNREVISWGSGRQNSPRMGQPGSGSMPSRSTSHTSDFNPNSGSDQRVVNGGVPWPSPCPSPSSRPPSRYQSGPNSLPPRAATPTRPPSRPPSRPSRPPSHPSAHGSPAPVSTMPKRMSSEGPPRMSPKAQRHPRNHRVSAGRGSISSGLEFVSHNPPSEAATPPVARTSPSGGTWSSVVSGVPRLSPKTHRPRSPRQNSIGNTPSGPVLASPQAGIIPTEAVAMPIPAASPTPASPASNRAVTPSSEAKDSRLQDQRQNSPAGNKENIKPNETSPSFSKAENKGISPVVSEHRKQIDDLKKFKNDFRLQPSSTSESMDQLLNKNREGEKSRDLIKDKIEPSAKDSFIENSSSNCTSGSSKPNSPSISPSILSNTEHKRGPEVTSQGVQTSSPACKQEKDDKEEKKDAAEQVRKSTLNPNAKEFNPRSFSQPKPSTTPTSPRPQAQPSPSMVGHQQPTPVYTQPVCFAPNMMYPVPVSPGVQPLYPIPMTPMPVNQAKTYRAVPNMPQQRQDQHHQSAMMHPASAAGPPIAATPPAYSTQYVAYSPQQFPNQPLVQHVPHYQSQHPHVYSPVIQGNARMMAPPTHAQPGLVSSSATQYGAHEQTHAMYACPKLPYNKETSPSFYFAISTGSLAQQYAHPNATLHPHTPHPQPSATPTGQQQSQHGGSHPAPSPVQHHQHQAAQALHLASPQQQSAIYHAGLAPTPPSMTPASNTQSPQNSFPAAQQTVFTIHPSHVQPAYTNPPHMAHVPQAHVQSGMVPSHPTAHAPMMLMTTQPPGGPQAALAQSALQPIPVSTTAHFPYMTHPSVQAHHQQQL
In the case of `C=C(C)CN=C(S)NN=C1c2ccccc2-c2ccccc21`, the Potency result is “inactive”.
With `Cn1c(SCc2ccccc2F)nc2ccccc2c1=O`, the Potency result was “inactive”.
Turning to `COc1ccc(N(CC(=O)Nc2ccccc2Cl)S(=O)(=O)c2ccc(C)cc2)cc1OC`, the Potency result is “inactive”.
Then `Cc1ccc(NC(=O)CSc2cccc3cccnc23)c(C)c1`, with 39.8 µM (active).
The figure for `CCn1c2ccccc2c2cc(CN3CCOc4ccc(C(O)c5cccnc5)cc4C3)ccc21` (stereo not given) is 31.6 µM (active).
Turning to `CN(C)S(=O)(=O)Oc1ccsc1C(=O)Nc1ccc(Br)cc1`, the Potency result is “inactive”.
Then `CCC(C)(C)n1nnnc1C(c1ccc(F)cc1)N1CCC(C(N)=O)CC1` (stereo not given), with “inactive”; and `Nc1c(S(=O)(=O)c2ccccc2)c2nc3ccccc3nc2n1C1CC1`, with “inactive”; and `C[C@H]1CN([C@@H](C)CO)C(=O)c2cccc(NC(=O)Nc3ccc(C(F)(F)F)cc3)c2O[C@@H]1CN(C)S(=O)(=O)c1ccc(Cl)cc1`, with 25.1 µM (active).
For `CCC(C)NC(=O)c1cc2c(=O)n3cccc(C)c3nc2s1` (stereo not given), the Potency entry is “inactive”.
The entry for `O=C(NCCNc1ccc([N+](=O)[O-])cc1)c1cccc(Br)c1` is “inactive”; for `C=CC[C@H](CC(=O)N(CCO)Cc1ccccc1)C(=O)N[C@H](COC(=O)[C@@H](CC=C)CC(=O)OC(C)(C)C)Cc1ccccc1` it is 35.5 µM (active); for `CC(OC(=O)c1ccccc1O)C(=O)Nc1ccc(Cl)cn1` (stereo not given) it is “inactive”.
Then `OC[C@@H]1[C@@H](c2ccc(F)cc2)C(c2ccccc2)=NN1c1ccccc1`, with “inactive”; and `CCN1C/C(=C\c2cc(OC)c(OC)c(OC)c2)C2=NN(c3ccccc3)C(c3cc(OC)c(OC)c(OC)c3)C2C1` (stereo not given), with “inactive”; and `COc1ccc(CNC(=O)C[S+]([O-])Cc2nc(-c3ccc(C)cc3)oc2C)cc1` (stereo not given), with “inactive”.
As for `COc1cc(/C=C(\C#N)c2nc3ccccc3s2)ccc1OCC(=O)Nc1ccccc1`, the Potency entry was “inactive”.
The figure for `Cc1c(C(=O)Nc2nc3ccccc3[nH]2)oc2ccccc12` is 39.8 µM (active); for `COc1ccc(C(=O)N/N=C/c2cc3ccccc3nc2O)cc1` it is “inactive”; for `O=C(NC(=S)NCc1ccco1)c1ccc(Br)cc1` it is “inactive”.
The entry for `CCN(CC)c1ccc2ccc(=O)oc2c1` is “inactive”; for `Cc1ccc(C2=CC(c3ccccc3)n3ncnc3N2)cc1` (stereo not given) it is “inactive”.
`Oc1ccc2ccccc2c1N=Nc1ccccn1`: the Potency was 14.1 µM (active).
Then `Clc1ccc(C2=NN(c3ccccc3)C(c3ccco3)C2)cc1` (stereo not given), with “inactive”; and `Cc1ccc(C2CC(c3cccs3)=NN2C(=O)CCl)cc1` (stereo not given), with 25.1 µM (active).
The entry for `COc1cc(/C=C(\C#N)C(=O)Nc2cc(C(F)(F)F)ccc2Cl)ccc1OCC(=O)Nc1cccc(C(F)(F)F)c1` is “inactive”; for `Cc1csc(NC(=O)c2c(-c3ccccc3)noc2C)n1` it is “inactive”.
`Cc1ccc(-c2cc(C(=O)NCC3(N(C)C)CCCCC3)c3ccccc3n2)o1`: the Potency result is “inactive”.
On to `Cc1ccc2oc(C(=O)NCC(c3ccc(Cl)cc3)N3CCOCC3)c(C)c2c1` (stereo not given), for which the Potency is 39.8 µM (active).
Then `COc1ccc(NC(=O)CSc2nc3ccsc3c(=O)n2Cc2ccccn2)c(OC)c1`, with “inactive”; and `C=C1C(=O)OC2C=C(CO)C3OC3C3OC3(C)CC(OC(=O)/C(=C/C)COC(C)=O)C12` (stereo not given), with 16.8 µM (active); and `CN1C2=CC=CC=CC2=[N+](C)C12C=CC(=[N+]([O-])[O-])C=C2[N+](=O)[O-]` (stereo not given), with 20 µM (active).
Then `Cc1ccc2nc3c(cc(C(=O)NCC4CCCO4)c(=N)n3C(C)C)c(=O)n2c1` (stereo not given), with “inactive”; and `COc1cc(/C=C(/C#N)c2nc3ccccc3[nH]2)ccc1OCC(=O)Nc1ccccc1C(C)C`, with “inactive”; and `CCOc1cc(CNCCCN2CCOCC2)cc(Br)c1OCC(=O)Nc1cccc(C(F)(F)F)c1`, with 20 µM (active).
On to `c1ccc(C2=NN(c3ccccc3)CC2)cc1`, for which the Potency result was “inactive”.
The entry for `O=C1CSc2ccc(S(=O)(=O)NCc3ccc(F)cc3)cc2N1` is “inactive”; for `Cc1ccc(NC(=O)c2ccc(Nc3c([N+](=O)[O-])cc([N+](=O)[O-])cc3[N+](=O)[O-])cc2)cc1` it is 15.8 µM (active).
Then `O=[N+]([O-])c1ccc(Cc2nnc(O)c3ccccc23)cc1`, with “inactive”; and `O=C1[C@H](Cc2ccccc2)NCC=CC[C@@H](c2ccc(Cl)cc2)N1Cc1ccc(Cl)cc1`, with 28.2 µM (active); and `O=C(N/N=C\c1cc(Br)ccc1O)c1ccc(S(=O)(=O)N2CCCCC2)cc1`, with “inactive”.
The figure for `COc1ccc(C23CC4CC(CC(C4)C2)C3)cc1C(=O)NCCN(C)C` is 22.4 µM (active); for `COc1cccc(-n2c(C)cc(/C=C3/C(=N)N4C(=NC3=O)SN=C4S(C)(=O)=O)c2C)c1` it is “inactive”; for `COCCn1c(-c2cccs2)nc2nc3ccccc3nc21` it is “inactive”.
On to `Cc1ccc(OCCCC(=O)ON=C(N)c2ccccc2C)cc1`, for which the Potency result is “inactive”.
Then `O=C1CN2CCC1C/C2=C\c1ccnc2c(Cl)cccc12` (stereo not given), with “inactive”.
The figure for `Cc1cc(C(=O)CCl)c(C)n1CCc1ccc(F)cc1` is 37.7 µM (active); for `C/C(=N\NC(=O)COc1ccccc1-c1ccccc1)c1ccccn1` it is 6.7 µM (active).
With `O=C(NNC(=O)c1cc2cc(Br)ccc2oc1=O)c1ccc(O)cc1O`, the Potency result is “inactive”.
The entry for `COc1ccc(OC)c(Nc2cc(C(=O)NCc3ccccc3)c3ccccc3n2)c1` is “inactive”; for `Cc1cccn2c(=O)c(C=C(C#N)C#N)c(N3CCN(c4ccccc4)CC3)nc12` it is “inactive”.
The figure for `CCCCC[C@H](C)N1C[C@H](COCc2ccccc2)Oc2cc(N3CC[C@H](N(C)C)C3)ccc2S1(=O)=O` is 39.8 µM (active); for `COCC(=O)N(CCN(C)C)Cc1cc2cc3c(cc2nc1Cl)OCO3` it is “inactive”.
Then `Cc1ccnc(NC(=O)CCC(=O)N(CC(=O)NC2CCCCC2)C2CCCC2)c1`, with “inactive”.
Consider `CC(C)(C)c1ccc(/C=C2\Oc3c(ccc(O)c3CN3CCN(CCO)CC3)C2=O)cc1`, for which the Potency result is “inactive”.
Take `CC1=CC2=NC(=O)/C(=C\c3cc(C)n(-c4ccccc4)c3C)C(=N)N2O1`: the Potency result was “inactive”.
Then `COc1ccc(/C=c2\s/c(=C/C(=O)c3ccc(C)cc3)[nH]c2=O)cc1OC`, with “inactive”; and `CCn1c2ccccc2c2nc3cc(C(=O)O)ccc3nc21`, with “inactive”.
Turning to `Clc1ccc2c(NCCNC3CCCCC3)ccnc2c1`, the Potency was 15.8 µM (active).
With `Cc1csc(NC(=O)c2cc3c(s2)-c2ccccc2OC3)n1`, the Potency result is “inactive”.
On to `C=CCC(Nc1ccccc1)C12C=CC(O1)C(C(=O)OC)=C2C(=O)OC` (stereo not given), for which the Potency is 39.8 µM (active).
Then `Brc1ccc(COc2ncnc3ccccc23)cc1`, with “inactive”.
On to `CCn1c(=N)c(C(=O)NCc2ccccc2)cc2c(=O)n3cccc(C)c3nc21`, for which the Potency result was “inactive”.
In the case of `COc1ccc(N2C(=O)CC(N3CCN(c4ccccc4)CC3)C2=O)cc1` (stereo not given), the Potency result is “inactive”.
As to `Cc1ccc(C)c(OCC(O)CN2CCC(CN3C(=O)c4cccc5cccc(c45)C3=O)CC2)c1` (stereo not given), the Potency was 39.8 µM (active).
Regarding `CC(=O)Nc1ccc(OS(=O)(=O)c2cc(Cl)ccc2C)cc1`, the Potency result is “inactive”.
`COc1ccc(S(=O)(=O)N2CCN(Cc3cc(OC)c(OC)cc3OC)CC2)cc1`: the Potency entry was “inactive”.
For the compound `CC1CCc2nc(/C(C#N)=C/c3ccncc3)sc2C1` (stereo not given), the Potency result was “inactive”.
Then `C#CCNC(=O)C(C)c1ncc(C(F)(F)F)cc1Cl` (stereo not given), with “inactive”; and `O=C1N/C(=C/c2cccn2-c2ccccc2)C(=O)N1Cc1ccc(F)cc1`, with “inactive”.
Then `O=C(CN1C(=O)/C(=C\c2cccc(Br)c2)Oc2ccccc21)NCCCN1CCOCC1`, with 39.8 µM (active).
`CC(NC1=NS(=O)(=O)c2ccccc21)C(=O)Nc1ccc(F)cc1Cl` (stereo not given): the Potency result was “inactive”.
Then `COc1ccccc1N1C(=O)c2cccc3c(Cl)ccc(c23)C1=O`, with “inactive”.
Then `NC(=S)NN=Cc1nccc2c(N)cccc12`, with 8.91 µM (active); and `CCOc1ccc(/C=C/c2nc(C#N)c(NCCCOC)o2)cc1`, with “inactive”; and `CC1=C(C(=O)N(C(C)C)C(C)C)CC(CC(=O)NC(c2ccccc2)c2ccccc2)C(=O)N1CCC1=CCCCC1` (stereo not given), with 39.8 µM (active).
For the compound `Cc1cccn2c(=O)c3cc(C#N)c(=O)n(Cc4cccnc4)c3nc12`, the Potency result was “inactive”.
Regarding `CC(=O)c1cc2c(s1)-c1cc(F)ccc1OC2`, the Potency entry was “inactive”.
Regarding `Cc1cc(C)c(S(=O)(=O)Nc2cc(SCC(=O)O)c(O)c3ccccc23)cc1C`, the Potency was 20 µM (active).
Then `COCCCNC(=O)/C(C#N)=C/c1c(N2CCN(c3ccccc3)CC2)nc2ccccn2c1=O`, with “inactive”.
Then `Cc1cc2c(cc1C)N(C(=O)CCl)CCN2C(=O)CCl`, with 35.5 µM (active); and `O=c1c2ccccc2n(CC(O)CN2CCOCC2)c2ccccc12` (stereo not given), with “inactive”.
The entry for `COc1ccc(CNc2oc(/C=C/c3cccc(OC)c3)nc2C#N)cc1` is “inactive”.
As for `COc1cccc2c1C(=O)c1c(O)c3c(c(O)c1C2=O)C[C@](O)(C(C)=O)C[C@H]3O[C@@H]1C[C@H](N)[C@H](O)[C@H](C)O1`, the Potency was 1 µM (active).
For `COC(=O)c1c(N=C(S)NNC(=O)c2ccc(Cl)s2)sc(C(=O)N(C)C)c1C`, the Potency is 39.8 µM (active).
Consider `CC(C)CN(CC(C)C)C(=O)c1cc2c(=O)n3ccccc3nc2s1`, for which the Potency entry is “inactive”.
Then `COc1ccc(NC(=O)c2c(NCc3sccc3C)sc3c2CCCCC3)c(OC)c1`, with 39.8 µM (active).
In the case of `COc1ccc(Cl)cc1-c1n[nH]c(SCC(=O)NC2CC2)n1`, the Potency entry is “inactive”.
Take `COc1cc2c3nnc(-c4ccccc4)c-3cn(Cc3ccccc3F)c2cc1OC`: the Potency entry is “inactive”.
Regarding `N#Cc1c(C(F)(F)F)cc(-c2cccs2)nc1N1CCCCC1`, the Potency result is “inactive”.
Then `CCCCOc1ccc(C(=O)NCCc2ccccc2)cc1`, with “inactive”.
For `Cc1nc(-c2ccc(S(=O)(=O)Nc3cc(S(=O)(=O)N(C)C)ccc3C)s2)cs1`, the Potency result was “inactive”.
The entry for `C[C@H](O)[C@@H]1CN2CCc3c([nH]c4ccccc34)[C@@H]2C[C@@H]1N(C)C(=O)OCc1ccccc1` is “inactive”; for `O=S1(=O)C=C(Sc2nc3cc(Cl)ccc3o2)c2ccccc21` it is 10 µM (active); for `CCOC(=O)c1ccc(N2C(=O)C=CC2=O)cc1` it is 39.8 µM (active).
On to `COc1cc2cc(CNc3ccccc3)c(=O)n(CC(=O)Nc3ccccc3)c2cc1OC`, for which the Potency result is “inactive”.
The entry for `Nc1cccc2c1C(=O)N(C(=O)/C=C/c1ccc(F)cc1)C2=O` is “inactive”.
The entry for `COc1ccc(CNc2nc(C)cc(C)c2C#N)cc1` is “inactive”.
The figure for `CCCOc1ccc(C(=O)C(CCC(CNCC)C(=O)c2ccc(OCCC)cc2)CNCC)cc1` (stereo not given) is 22.4 µM (active); for `CCN(CC)C(=O)COC(=O)c1cc(-c2ccco2)nc2ccccc12` it is “inactive”.
